Data published in PubChem BioAssay (Tox21).
Results filed as inconclusive are left out. Calls of active or inactive are those of the source. Unless noted, calls come from the whole dose curve.

Key:
[1] = qHTS assay to identify small molecule antagonists of the sonic hedgehog signaling (Shh) pathway (AID 1259369); note: nearly all actives have a fitted effect of over 45% in size
Summary of the method: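 Cells are plated and held 4hr at 37 C, compounds (DMSO) are pinned in, conditioned medium is added to stimulate the pathway, and after 24hr luciferase reagent is added for 30min before luminescence is read.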

[2] = biological target: Estrogen receptor beta (Homo sapiens) (UniProt Q92731); experiment: qHTS assay to identify small molecule agonists of the estrogen receptor beta (ER-beta) signaling pathway (AID 1259377; active = well fitted activation curve with a large enough effect in the signal ratio in the repeat runs, not every such curve was filed as active; the % refers to the signal ratio)
Estrogen receptor beta (Homo sapiens), sequence (Q92731 whole entry, looked up): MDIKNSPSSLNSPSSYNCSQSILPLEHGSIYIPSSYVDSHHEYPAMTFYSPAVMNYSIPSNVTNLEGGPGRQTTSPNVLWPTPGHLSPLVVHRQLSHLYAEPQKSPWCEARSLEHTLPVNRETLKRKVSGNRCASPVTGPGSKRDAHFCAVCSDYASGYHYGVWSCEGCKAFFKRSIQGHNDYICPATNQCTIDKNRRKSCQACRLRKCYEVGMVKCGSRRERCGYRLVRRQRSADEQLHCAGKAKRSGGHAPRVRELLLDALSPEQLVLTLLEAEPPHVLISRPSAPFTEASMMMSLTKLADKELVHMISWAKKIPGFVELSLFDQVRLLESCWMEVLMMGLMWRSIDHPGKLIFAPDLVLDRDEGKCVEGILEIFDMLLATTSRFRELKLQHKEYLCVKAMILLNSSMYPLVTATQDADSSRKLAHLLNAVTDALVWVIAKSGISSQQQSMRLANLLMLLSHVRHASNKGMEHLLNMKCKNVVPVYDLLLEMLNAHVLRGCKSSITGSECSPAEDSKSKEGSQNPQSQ
Summary of the method: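 Measured by fluorescence intensity from a B/G FRET beta-lactamase substrate (2 h, room temperature) in ER-beta-UAS-bla HEK293T cells treated with DMSO-dissolved compounds for 16 hr at 37C and 5% CO2.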

[3] = qHTS assay to identify small molecule agonists of the androgen receptor (AR) signaling pathway in the presence of an antagonist - cell viability counter screen (AID 1259379; active = well fitted curve in the direction sought with a large enough effect in the repeat runs; an effect the other way counts as inactive or inconclusive; note: nearly all actives have a fitted effect of over 25% in size; note: potency is the fitted concentration of half-maximal effect;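 for activity change, negative = cytotoxicity: MDA-kb2 human breast cancer cells carrying an MMTV luciferase reporter; series mostly up to about 92 µM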)
Summary of the method: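 Cytotoxicity is assessed by CellTiter-Fluor in MDA-kb2 cells carrying an MMTV-driven luciferase reporter. Cells receive 3.0uM nilutamide plus compounds at 15 concentrations and incubate 16 hr at 37C without CO2 before fluorescence reading.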

[4] = qHTS assay to identify small molecule agonists of the estrogen receptor beta (ER-beta) signaling pathway - cell viability counter screen (AID 1259380; active = well fitted curve in the direction sought with a large enough effect in the repeat runs; an effect the other way counts as inactive or inconclusive; note: nearly all actives have a fitted effect of over 30% in size)
Summary of the method: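 Cytotoxicity is measured in parallel with the reporter screen: after 16 hr compound exposure at 37C and a 2 hr LiveBLAzer step, CellTiter-Glo is added to the same ER-beta-UAS-bla HEK293T wells and luminescence read after 30 min.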

[5] = qHTS assay to identify small molecule antagonists of the estrogen receptor beta (ER-beta) signaling pathway - cell viability counter screen (AID 1259382; active = well fitted curve in the direction sought with a large enough effect in the repeat runs; an effect the other way counts as inactive or inconclusive; note: series mostly up to about 92 µM; nearly all actives have a fitted effect of over 55% in size)
Summary of the method: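 Cytotoxicity counter screen multiplexed with the beta-lactamase antagonist assay: GripTite HEK293T ER-beta-bla cells were treated 16 hr with test chemicals in the presence of 1nM 17-beta-estradiol, and viability was measured by CellTiter-Glo.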

[6] = biological target: Estrogen receptor (Homo sapiens) (UniProt P03372); experiment: qHTS assay to identify small molecule agonists of the estrogen receptor alpha (ER-alpha) signaling pathway in the presence of an antagonist (AID 1259383); note: top concentration of the series differs between compounds; nearly all actives have a fitted effect of over 15% in size
Estrogen receptor (Homo sapiens), sequence (P03372 whole entry, looked up): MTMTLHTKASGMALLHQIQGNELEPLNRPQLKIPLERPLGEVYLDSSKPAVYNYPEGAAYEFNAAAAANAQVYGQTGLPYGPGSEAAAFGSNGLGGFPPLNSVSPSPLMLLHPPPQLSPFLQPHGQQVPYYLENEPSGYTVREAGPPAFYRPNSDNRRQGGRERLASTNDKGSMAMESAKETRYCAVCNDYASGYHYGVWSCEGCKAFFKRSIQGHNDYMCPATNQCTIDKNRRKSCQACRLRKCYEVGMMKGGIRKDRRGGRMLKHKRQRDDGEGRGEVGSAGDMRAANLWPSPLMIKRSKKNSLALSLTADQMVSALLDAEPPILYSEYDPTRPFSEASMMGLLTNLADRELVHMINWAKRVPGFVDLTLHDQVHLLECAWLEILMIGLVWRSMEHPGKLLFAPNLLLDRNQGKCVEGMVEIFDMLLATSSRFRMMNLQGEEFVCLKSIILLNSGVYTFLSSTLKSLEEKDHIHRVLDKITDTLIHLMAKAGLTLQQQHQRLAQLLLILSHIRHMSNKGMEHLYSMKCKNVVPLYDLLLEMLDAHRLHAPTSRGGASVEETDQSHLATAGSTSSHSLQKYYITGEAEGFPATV
Summary of the method: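 Agonist-mode confirmation in the presence of the ER antagonist ICI-182,780 at 10.0nM final. Breast-derived VM7Luc4E2 reporter cells were exposed to compounds for 22hr, and ERE-driven luciferase was quantified by luminescence.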

[7] = qHTS assay to identify small molecule agonists or antagonists of the thyroid stimulating hormone receptor (TSHR) signaling pathway - wild type cell line counter screen (AID 1259384)
Summary of the method: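 Wild-type HEK293 cells were plated 18 h at 37 C/5% CO2, pin-dosed with compound plus Ro20-1724 medium, held 30 min at room temperature, then given cAMP-d2 and anti-cAMP-cryptate; fluorescence was read after 1 h. Fifteen concentrations, triplicate.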

[8] = biological target: Thyrotropin receptor (Homo sapiens) (UniProt P16473); experiment: qHTS assay to identify small molecule antagonists of the thyroid stimulating hormone receptor (TSHR) signaling pathway (AID 1259385); note: nearly all actives have a fitted effect of over 20% in size
Thyrotropin receptor (Homo sapiens), sequence (P16473 whole entry, looked up): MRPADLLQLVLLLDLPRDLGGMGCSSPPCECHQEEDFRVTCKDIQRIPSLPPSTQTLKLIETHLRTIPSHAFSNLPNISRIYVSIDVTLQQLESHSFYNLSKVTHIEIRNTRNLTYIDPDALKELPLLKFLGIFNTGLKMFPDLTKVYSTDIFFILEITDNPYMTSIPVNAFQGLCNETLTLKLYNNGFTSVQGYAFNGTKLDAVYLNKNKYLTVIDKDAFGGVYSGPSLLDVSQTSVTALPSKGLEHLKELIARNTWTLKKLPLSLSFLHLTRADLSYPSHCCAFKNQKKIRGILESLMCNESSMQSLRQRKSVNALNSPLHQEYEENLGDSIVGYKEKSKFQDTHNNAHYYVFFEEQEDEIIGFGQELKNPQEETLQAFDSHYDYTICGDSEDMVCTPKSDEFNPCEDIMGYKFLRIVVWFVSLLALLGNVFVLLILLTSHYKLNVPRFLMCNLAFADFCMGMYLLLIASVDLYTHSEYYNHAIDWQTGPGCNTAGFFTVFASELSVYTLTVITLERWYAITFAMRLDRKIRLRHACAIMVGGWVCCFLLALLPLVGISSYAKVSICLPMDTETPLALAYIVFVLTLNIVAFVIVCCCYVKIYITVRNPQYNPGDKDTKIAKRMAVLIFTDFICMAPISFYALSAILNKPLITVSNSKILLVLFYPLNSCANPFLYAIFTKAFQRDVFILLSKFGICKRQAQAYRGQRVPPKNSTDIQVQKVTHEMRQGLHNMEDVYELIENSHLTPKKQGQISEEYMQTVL
Summary of the method: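 TSHR-HEK293 cells were plated and held 18 h at 37C/5% CO2, then given compound plus Ro20-1724 and stimulated with TSH at 1.5 ng/mL final. After 30 min at room temperature, cAMP was detected with cAMP-d2/anti-cAMP-cryptate (1 h) by fluorescence.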

[9] = biological target: Androgen receptor (Homo sapiens) (UniProt P10275); experiment: qHTS assay to identify small molecule agonists of the androgen receptor (AR) signaling pathway in the presence of an antagonist (AID 1259381); note: nearly all actives have a fitted effect of over 15% in size
Androgen receptor (Homo sapiens), sequence (P10275 whole entry, looked up): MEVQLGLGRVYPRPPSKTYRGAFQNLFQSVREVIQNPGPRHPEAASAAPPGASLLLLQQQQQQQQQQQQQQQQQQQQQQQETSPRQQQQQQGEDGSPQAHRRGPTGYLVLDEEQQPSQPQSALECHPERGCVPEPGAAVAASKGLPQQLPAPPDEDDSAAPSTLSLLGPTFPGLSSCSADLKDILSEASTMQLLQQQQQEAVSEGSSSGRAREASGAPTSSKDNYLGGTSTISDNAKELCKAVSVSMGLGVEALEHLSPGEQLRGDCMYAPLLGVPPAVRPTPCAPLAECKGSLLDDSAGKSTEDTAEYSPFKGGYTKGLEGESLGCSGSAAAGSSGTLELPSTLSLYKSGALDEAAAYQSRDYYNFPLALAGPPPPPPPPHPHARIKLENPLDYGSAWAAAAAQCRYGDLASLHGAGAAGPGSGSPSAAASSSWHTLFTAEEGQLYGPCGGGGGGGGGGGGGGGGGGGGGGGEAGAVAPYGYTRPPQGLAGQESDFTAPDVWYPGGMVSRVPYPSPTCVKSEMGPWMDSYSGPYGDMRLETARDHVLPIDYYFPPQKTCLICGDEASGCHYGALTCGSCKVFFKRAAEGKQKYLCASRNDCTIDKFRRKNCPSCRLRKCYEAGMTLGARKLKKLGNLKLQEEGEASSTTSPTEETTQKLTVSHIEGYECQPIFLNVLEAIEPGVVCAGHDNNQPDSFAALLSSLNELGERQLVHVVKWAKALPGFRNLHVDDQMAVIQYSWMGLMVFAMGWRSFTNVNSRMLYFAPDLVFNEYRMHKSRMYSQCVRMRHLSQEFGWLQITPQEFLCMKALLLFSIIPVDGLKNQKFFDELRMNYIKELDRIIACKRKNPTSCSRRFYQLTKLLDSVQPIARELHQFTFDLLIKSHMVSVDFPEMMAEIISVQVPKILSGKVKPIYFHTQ
Summary of the method: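 Agonist-mode confirmation screen: human MDA-kb2 cells stably expressing luciferase under an MMTV promoter bearing AR and GR response elements, co-treated with 3.0uM nilutamide (final). Luminescence measured after 16hr compound incubation.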

[10] = biological target: Estrogen receptor beta (Homo sapiens) (UniProt Q92731); experiment: qHTS assay to identify small molecule antagonists of the estrogen receptor beta (ER-beta) signaling pathway (AID 1259378; active = well fitted inhibition curve with a large enough effect in the signal ratio in the repeat runs, not every such curve was filed as active; the % refers to the signal ratio)
Summary of the method: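 ER-beta-UAS-bla HEK293T (GripTite) cells in 2% charcoal-stripped FBS medium were preincubated 6 hr at 37C, dosed with compound, then stimulated with 1 nM E2 (final) for 16 hr; beta-lactamase reporter read by B/G FRET fluorescence after 2 hr substrate loading.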
% is set by controls: 0 for no effect and ±100 for the full control effect.

Cc1ccc(C=O)cc1C
inactive: Potency [1] | Potency [2] | Potency [3] | Potency [4] | outcome [5] | outcome [6] | outcome [7] | outcome [8]

OCCC(F)(F)C(F)(F)C(F)(F)C(F)(F)C(F)(F)C(F)(F)C(F)(F)C(F)(F)F
inactive: Potency [1] | Potency [2] | Potency [3] | Potency [4] | Potency [9] | outcome [5] | outcome [6]

Cc1ccccc1OCC(O)CO (stereo unspecified)
inactive: Potency [1] | Potency [2] | outcome [10] | Potency [3] | outcome [5] | outcome [7] | outcome [8]

Nc1ccc(S(=O)(=O)Nc2ccc(Cl)nn2)cc1
inactive: Potency [1] | Potency [2] | Potency [3] | Potency [4] | Potency [9] | outcome [5] | outcome [6]

CC(CN)CC(C)(C)CCN (stereo unspecified)
inactive: Potency [1] | Potency [2] | outcome [10] | Potency [3] | outcome [5] | outcome [7] | outcome [8]

O=C(OCC(COC(=O)c1cccnc1)(COC(=O)c1cccnc1)COC(=O)c1cccnc1)c1cccnc1
inactive: Potency [1] | Potency [2] | Potency [3] | Potency [4] | Potency [9] | outcome [5] | outcome [6] | outcome [7]

CC/C=C\CC1=C(C)CCC1=O
inactive: Potency [1] | Potency [2] | Potency [3] | Potency [4] | Potency [9] | outcome [5] | outcome [7] | outcome [8]

CC1(C)S[C@@H]2[C@H](N=CN3CCCCCC3)C(=O)N2[C@H]1C(=O)O
inactive: Potency [1] | Potency [2] | Potency [3] | Potency [4] | outcome [5] | outcome [6] | outcome [7] | outcome [8]

Oc1cn2c(n1)Nc1ccc(Cl)c(Cl)c1C2
inactive: activity change, negative = inhibition [1] -20% [at 19 µM] | activation [2] -3.28% [at 19 µM] | activity change, negative = cytotoxicity [3] 0.214% [at 19 µM] | activity change, negative = cytotoxicity [4] 8.72% [at 19 µM] | activation [9] 1.01% [at 19 µM] | activity change, negative = cytotoxicity [5] 4.54% [at 19 µM] | activation [6] -1.28% [at 19 µM] | cAMP activity change [7] -0.126% [at 18.9 µM]

COC(=O)CCCCCCCC(=O)OC
inactive: Potency [1] | Potency [2] | Potency [3] | Potency [4] | outcome [5] | outcome [6] | outcome [7] | outcome [8]

CC[C@H](C)C(=O)O[C@H]1C[C@H](O)C=C2C=C[C@H](C)[C@H](CC[C@@H](O)C[C@@H](O)CC(=O)O)[C@H]21
inactive: Potency [1] | Potency [2] | Potency [3] | Potency [4] | outcome [5] | outcome [6]

CCN(CC)CC(=O)Nc1c(C)cccc1C
inactive: Potency [1] | Potency [2] | Potency [3] | Potency [4] | Potency [9] | outcome [5] | outcome [7] | outcome [8]

NS(=O)(=O)c1cc2c(cc1Cl)CN(C1CCCCC1)C2=O
inactive: Potency [1] | Potency [2] | Potency [3] | Potency [4] | Potency [9] | outcome [5] | outcome [7] | outcome [8]

N[C@@H](CCC(=O)Nc1ccc([N+](=O)[O-])cc1)C(=O)O
inactive: Potency [1] | Potency [2] | Potency [4] | Potency [9] | outcome [5] | outcome [6] | outcome [7] | outcome [8]
active: Potency [3] 48.6 µM

COCCc1ccc(OCC2CO2)cc1 (stereo unspecified)
inactive: Potency [1] | Potency [2] | Potency [3] | Potency [4] | Potency [9] | outcome [5] | outcome [6] | outcome [7] | outcome [8]

c1ccc2nccnc2c1
inactive: Potency [1] | Potency [2] | Potency [3] | Potency [4] | outcome [5] | outcome [6] | outcome [7]

C[C@@H](Oc1ccc(CNC(=O)c2cccnc2Oc2ccc3c(c2)OCO3)c(F)c1)C(=O)O
inactive: Potency [1] | Potency [2] | Potency [3] | Potency [4] | outcome [5] | outcome [6]

CC(C)c1ccc2cc(C(C)C)ccc2c1
inactive: Potency [1] | Potency [2] | Potency [3] | Potency [4] | Potency [9] | outcome [5] | outcome [6] | outcome [7] | outcome [8]

O=C(O)c1cc(Br)c(O)c(Br)c1
inactive: Potency [1] | Potency [2] | Potency [3] | Potency [4] | Potency [9] | outcome [5] | outcome [7] | outcome [8]

CC(C)NCC(O)COc1ccc(COCCOC(C)C)cc1 (stereo unspecified)
inactive: Potency [1] | Potency [2] | Potency [3] | Potency [4] | Potency [9] | outcome [5] | outcome [6] | outcome [7] | outcome [8]

COC(=O)[C@@H]1[C@H]2C[C@H]3c4[nH]c5ccccc5c4CCN3C[C@@H]2CC[C@@H]1O
inactive: Potency [1] | Potency [2] | Potency [3] | Potency [4] | outcome [5] | outcome [6] | outcome [7]

CCCCNC1CC(C)(C)NC(C)(C)C1
inactive: Potency [1] | Potency [2] | outcome [10] | Potency [4] | outcome [5] | outcome [6] | outcome [7] | outcome [8]

CN1CCN(CC(=O)N2c3ccccc3C(=O)Nc3cccnc32)CC1
inactive: activity change, negative = inhibition [1] 12.8% [at 8.39 µM] | activation [2] 7.01% [at 8.39 µM] | activity change, negative = cytotoxicity [3] -6.25% [at 8.39 µM] | activity change, negative = cytotoxicity [4] 5.53% [at 8.39 µM] | activity change, negative = cytotoxicity [5] 9.64% [at 8.39 µM] | activation [6] 0.843% [at 8.39 µM] | cAMP activity change [7] -2.81% [at 8.39 µM] | activity change, negative = inhibition [8] 0.681% [at 8.39 µM]

CC(C)CCCC(C)(C)O
inactive: Potency [1] | Potency [2] | Potency [3] | Potency [4] | outcome [5] | outcome [6] | outcome [7]

Oc1ccccc1-c1nnco1
inactive: Potency [1] | Potency [2] | Potency [3] | Potency [4] | Potency [9] | outcome [5] | outcome [6] | outcome [7] | outcome [8]

Nc1nnc(-c2cccc(Cl)c2Cl)c(N)n1
inactive: Potency [1] | Potency [2] | Potency [3] | Potency [4] | outcome [5] | outcome [7] | outcome [8]

CCn1ccc(NS(=O)(=O)c2ccc(N)cc2)nc1=O
inactive: Potency [1] | Potency [2] | Potency [3] | Potency [4] | outcome [5] | outcome [6] | outcome [7] | outcome [8]

N[C@@H](COP(=O)(O)O)C(=O)O
inactive: activity change, negative = inhibition [1] 28.3% [at 19 µM] | activation [2] 0.272% [at 19 µM] | activity change, negative = cytotoxicity [3] -2.46% [at 19 µM] | activity change, negative = cytotoxicity [4] 5.8% [at 19 µM] | activity change, negative = cytotoxicity [5] 9.58% [at 19 µM] | cAMP activity change [7] 0.501% [at 18.9 µM] | activity change, negative = inhibition [8] -0.736% [at 19 µM]
